Assay results published in the supplement of paper PMC10127200.
Where a name gives a salt, the structure may show the parent alone.

Columns and labels:
Assay in all cases: Euclidean distance of Cell Painting phenotypic profile (signed KS, 77 features) to DMSO centroid (dimensionless distance); 5 or 10 uM (library dependent); higher = stronger phenotypic change vs DMSO (phenoactivity)
Settings in all cases: 48 h
786-O = test system: 786-O
In short: (§1)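 Library compounds were applied at 10 or 5 uM, depending on the library, with 0.1% DMSO final, for 48 h to five cancer lines and a healthy fibroblast line. After staining, cells were imaged confocally at 20X across 9 fields per well, and Harmony extracted 77 features, each scored as a signed Kolmogorov-Smirnov statistic against vehicle wells on the same plate. Phenoactivity is the Euclidean distance between each profile and the median vehicle profile, with profiles first plate-position corrected, correlation-weighted and averaged over replicates at the top dose.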

A549 = test system: A549
In short: as §1

DU145 = test system: DU145
In short: as §1

FB = test system: FB
In short: as §1

HEPG2 = test system: HEPG2
In short: as §1

OVCAR4 = test system: OVCAR4
In short: as §1

SMILES	Euclidean distance (786-O)	Euclidean distance (A549)	Euclidean distance (DU145)	Euclidean distance (FB)	Euclidean distance (HEPG2)	Euclidean distance (OVCAR4)
CC1(C)OC(=O)NC1=O [5.5-Dimethyloxazolidine-2.4-dione]	0.865	0.849	1.06	1.02	0.557	0.894
CN1C(C(=O)Nc2ccccn2)=C(O)c2sccc2S1(=O)=O [Tenoxicam]	0.866	1.16	1.02	0.733	2.05	1.22
COc1cc2nc(N3CCN(C(=O)C4CCCO4)CC3)nc(N)c2cc1OC (centres undefined) [Terazosin HCl Dihydrate]	1.02	0.591	1.34	1.07	1.69	1.43
CCCCCCNC(=O)n1cc(F)c(=O)[nH]c1=O [Carmofur]	2.44	2.89	1.27	2.91	2.49	2.82
CCCCCCCCCCCCCCCCCCOCC(O)CO (centres undefined) [Batyl alcohol]	0.871	0.609	0.705	1.18	0.262	0.921
O=C(NS(=O)(=O)c1ccc(Br)s1)c1ccc(Cl)cc1Cl [Tasisulam]	1.38	0.993	1.21	0.939	1.22	1.66
O=C(Nc1ccncc1)c1cc([N+](=O)[O-])ccc1Cl	1.2	0.794	2.19	0.879	1.09	2.04
COc1cc2ncnc(Nc3cccc(Cl)c3)c2cc1OC [AG-1478 (Tyrphostin AG-1478)]	1.39	1.29	1.45	1.21	0.941	0.649
Cc1nccn1CC1CCc2c(c3ccccc3n2C)C1=O (centres undefined) [Ondansetron Hydrochloride Dihydrate]	1.23	0.687	0.998	1.01	1.39	1.43
CCCNC(C)C(=O)Nc1ccccc1C (centres undefined) [Prilocaine]	1.25	0.85	0.708	1.93	0.648	0.974
N#Cc1c(Oc2ccc(F)c(NC(=O)Cc3cccc(C(F)(F)F)c3)c2)ccc2nc(NC(=O)C3CC3)sc12	2.61	2.09	0.85	1.19	1.22	2.04
CC(C)(C)C(=O)OCOP(=O)(COCCn1cnc2c(N)ncnc21)OCOC(=O)C(C)(C)C [Adefovir Dipivoxil]	2.81	2.71	2.07	2.73	3.97	3.18
N=C1CCCN1Cc1[nH]c(=O)[nH]c(=O)c1Cl [Tipiracil hydrochloride]	1.02	0.947	0.925	1.05	0.343	0.676
CC1CCN(CC[C@H]2CCCN2S(=O)(=O)c2cccc(O)c2)CC1	0.546	0.904	0.705	1.11	1.48	0.827
CC[C@H]1OC(=O)[C@H](C)[C@@H](O[C@H]2C[C@@](C)(OC)[C@@H](O)[C@H](C)O2)[C@H](C)[C@@H](O[C@@H]2O[C@H](C)C[C@H](N(C)C)[C@H]2O)[C@](C)(OC)C[C@@H](C)C(=O)[C@H](C)[C@@H](O)[C@]1(C)O [Clarithromycin]	0.952	0.722	0.938	0.905	0.629	0.909
Nc1nc2[nH]cc(CCc3ccc(C(=O)N[C@@H](CCC(=O)O)C(=O)O)cc3)c2c(=O)[nH]1 [Pemetrexed]	1.73	2.69	1.14	0.521	1.85	3.1
COc1ccc(C2=N[C@@H](c3ccc(Cl)cc3)[C@@H](c3ccc(Cl)cc3)N2C(=O)N2CCNC(=O)C2)c(OC(C)C)c1 [Nutlin-3]	1.4	3.54	1.03	2.68	2.58	1.17
Cc1c(NC(=O)OC[C@@H]2COCCN2)cn2ncnc(Nc3ccc4c(cnn4Cc4cccc(F)c4)c3)c12	2.06	1.47	1.13	1.52	1.28	0.963
Nc1c2c(nc3ccccc13)CCCC2 [Tacrine HCl]	0.888	0.485	0.636	1.21	0.472	1.16
Oc1nc(-c2ccc(C(F)(F)F)cc2)nc2c1CSCC2	0.915	1.5	1.11	0.913	0.766	1.15
CO[C@H]1CC[C@H](N2C(=O)CNc3ncc(-c4ccc(C(C)(C)O)nc4)nc32)CC1	3.2	3.38	2.56	3.76	2.34	3
CCCCCCCCCCCCCCCCn1cc[n+](Cc2ccccc2)c1C	3.58	4.18	2.89	2.94	4.61	4.19
CC[C@H]1OC(=O)[C@H](C)[C@@H](O[C@H]2C[C@@](C)(OC)[C@@H](O)[C@H](C)O2)[C@H](C)[C@@H](O[C@@H]2O[C@H](C)C[C@H](N(C)C)[C@H]2O)[C@](C)(O)C[C@@H](C)C(=O)[C@H](C)[C@H]2OC(=O)O[C@@]21C [Erythromycin Cyclocarbonate]	1.11	1.33	0.736	0.984	1.01	0.912
CC(=O)N[C@@H](CS)C(=O)O [Acetylcysteine]	0.996	1.28	1.2	0.709	0.571	1.6
